# High-throughput results from PubChem.
# The list is not random: actives were taken first. Their share in the collection is about 8.3%.
# LASV entry inh = qHTS for Inhibitors of binding or entry into cells for Lassa Virus | Potency, µM (titrated, usually from 37.9 µM), actives largely listed as inhibitors | Lassa virus pseudotype entry inhibition, cell reporter | hit rate 1.2% among 300,000 | AID 540256, 2011; calls by dose curve; tested in HEK293 cells; note: nearly all actives have a fitted effect of over 50% in size
# HCMV antiviral = qHTS Assay for inhibitors of the human cytomegalovirus (HCMV) | HFF cells, HCMV-luciferase reporter, 72 h; stronger effect = lower value | activity change, negative = inhibition, % at 57.5 µM | hit rate 4.5% among 410,000; in the data active = activity change below about -60%; inconclusive = no clear call, values can overlap the other calls; inactive = above about -39%
#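 Cell-based, HFFs, 1000 cells/well, 16 h 37C; cpds in DMSO + HCMV-luc, MOI 1 PFU/cell; 72 h 37C; OneGlo luminescence after 5 min RT; norm. to buffer vs Salinomycin 10uM.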
# MARV entry inh = qHTS for inhibitors of binding or entry into cells for Marburg Virus. Marburg virus pseudotyped entry inhibition, cell reporter. Potency, µM (doses to about 37.8 µM), most hits filed as inhibitors. hit rate 1.8% among 300,000. AID 540276, 2011; calls by dose curve; tested in HEK293 cells
# HCV inh = qHTS Assay for Inhibitors of Hepatitis C Virus (HCV); Potency, µM (top dose mostly 41.8 µM), hits mostly inhibitors; Huh7.5.1 HCVcc-Cre infection, luciferase reporter, 44 h; hit rate 3.4% among 340,000; AID 651820, 2012
#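 Reporter virus HCVcc-Cre (~0.5 moi) infects cells exposed to compound; seeding density 1,000 cells/well with 4 h settling beforehand. Luminescence, 15 sec read, taken 44 h post-infection following a 15 min RT substrate incubation.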
# Giardia FBPA inh-1 = qHTS Assay for Inhibitors of Fructose-1,6-bisphosphate Aldolase from Giardia Lamblia; A8B2U2; purified Giardia FBPA; Potency, µM (doses to about 59.6 µM), most hits filed as inhibitors; hit rate 0.71% among 290,000; AID 2451, 2010; note: nearly all actives have a fitted effect of over 55% in size
# Target sequence (A8B2U2 whole entry, looked up): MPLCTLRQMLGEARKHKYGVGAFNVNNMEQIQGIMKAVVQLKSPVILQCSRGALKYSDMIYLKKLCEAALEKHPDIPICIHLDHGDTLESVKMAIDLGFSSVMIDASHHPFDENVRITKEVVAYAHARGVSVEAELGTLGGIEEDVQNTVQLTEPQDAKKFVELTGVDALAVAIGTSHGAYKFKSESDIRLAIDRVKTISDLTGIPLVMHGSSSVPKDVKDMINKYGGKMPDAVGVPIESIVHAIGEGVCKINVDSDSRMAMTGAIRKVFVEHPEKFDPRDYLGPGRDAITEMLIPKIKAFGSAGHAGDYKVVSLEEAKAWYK
#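 40 nM FBPA preincubated 10 min at RT with compound (up to 57.5 uM final), then substrate plus GAPDH/TPI/NAD/arsenate coupling and diaphorase/resazurin added. Fluorescence read after 20 min at RT, 525/598 nm.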
# FMDV antiviral = High Throughput Screening for Foot and Mouth Disease Virus Antivirals. AID 1159524, 2015. hit rate 1.2% among 410,000. Potency, µM (series often up to 57.9 µM), hits mostly inhibitors. FMDV antiviral cell-based qHTS; calls by dose curve; tested in HEK293T cells; note: read-out not given here; nearly all actives have a fitted effect of over 45% in size
# Giardia growth = qHTS Assay for Inhibitors of Fructose-1,6-bisphosphate Aldolase from Giardia Lamblia: Giardia lamblia growth inhibition; shares compounds with Giardia FBPA inh-1; Giardia lamblia trophozoite growth inhibition; Potency, µM (doses to about 57.5 µM), usual class: inhibitors; hit rate 5% among 1,500;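 note: trophozoites exposed to compound for 48 h at 37 °C; nearly all actives have a fitted effect of over 70% in size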
# Mammalian tox = qHTS Assay for Inhibitors of Fructose-1,6-bisphosphate Aldolase from Giardia Lamblia: Mammalian cellular toxicity; Potency, µM (series often up to 57.5 µM), most hits filed as inhibitors; AID 2786, 2010; hit rate 4% among 1,500; shares compounds with Giardia FBPA inh-1; mammalian cell viability counter-screen, qHTS;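 note: Chinese hamster ovary cells used as mammalian cytotoxicity surrogate; viability measured as cellular ATP by luminescence; compound exposure lasted 48 h before reading; nearly all actives have a fitted effect of over 60% in size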
# Giardia FBPA inh-2 = qHTS Assay for Inhibitors of Fructose-1,6-bisphosphate Aldolase from Giardia Lamblia: Primary screen confirmation. shares compounds with Giardia FBPA inh-1. purified Giardia aldolase enzyme activity, qHTS. Potency, µM (doses to about 57.5 µM), actives largely listed as inhibitors. hit rate 5% among 1,500. AID 2787, 2010; note: nearly all actives have a fitted effect of over 45% in size
# Rabbit FBPA inh = qHTS Assay for Inhibitors of Fructose-1,6-bisphosphate Aldolase from Giardia Lamblia: Rabbit FBPA Selectivity; shares compounds with Giardia FBPA inh-1; Rabbit muscle FBPA enzyme inhibition, selectivity counter-screen; Potency, µM (top dose mostly 57.5 µM), usual class: inhibitors; hit rate 4% among 1,500; note: nearly all actives have a fitted effect of over 60% in size
# Target sequence (P00883 whole entry, looked up): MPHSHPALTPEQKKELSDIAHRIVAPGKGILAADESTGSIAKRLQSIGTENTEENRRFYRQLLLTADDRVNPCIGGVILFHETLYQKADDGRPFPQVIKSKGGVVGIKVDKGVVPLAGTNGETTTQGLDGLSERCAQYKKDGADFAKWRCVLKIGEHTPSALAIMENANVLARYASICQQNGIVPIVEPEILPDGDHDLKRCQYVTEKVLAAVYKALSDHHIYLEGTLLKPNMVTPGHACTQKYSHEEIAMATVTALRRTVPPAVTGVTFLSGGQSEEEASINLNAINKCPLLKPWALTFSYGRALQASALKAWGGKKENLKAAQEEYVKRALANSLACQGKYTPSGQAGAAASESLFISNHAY
# GAPDH counter = qHTS Assay for Inhibitors of Fructose-1,6-bisphosphate Aldolase from Giardia Lamblia: Coupling assay counterscreen confirmation; Potency, µM (doses to about 57.5 µM), actives largely listed as inhibitors; GAPDH coupling enzyme counterscreen, biochemical, qHTS; hit rate 6% among 1,500; shares compounds with Giardia FBPA inh-1; note: nearly all actives have a fitted effect of over 55% in size
# A number is an active result; n = inactive; u = inconclusive; x = not tested or not shown; [ ] = another dose, or the depositor's remark. Unless noted, calls come from the whole dose curve; as a rule, active = well fitted curve in the direction sought with a large enough effect; inconclusive = small, poorly fitted or top-dose-only effect, or another doubt; inactive = no such curve, though single readings can be large; an effect the other way counts as inactive or inconclusive.
SMILES,LASV entry inh,HCMV antiviral,MARV entry inh,HCV inh,Giardia FBPA inh-1,FMDV antiviral,Giardia growth,Mammalian tox,Giardia FBPA inh-2,Rabbit FBPA inh,GAPDH counter
CC(C)=CCCC1(C)C=Cc2c(O)c3c(c(CC=C(C)C)c2O1)OC12C(CC4CC1C(C)(C)OC2(C/C=C(/C)C(=O)O)C4O)C3=O (centres undefined),x,x,x,x,n,n,x,x,x,x,x
Cc1no[n+]([O-])c1COc1cccc(/C=N/Nc2nncn2N)c1,x,-82,x,n,14µM,n,n,n,18µM,u,20µM
CSc1nn(CCC#N)c(=O)[nH]c1=O,x,n,x,x,x,x,x,x,x,x,x
COc1ccc(-c2ccccc2-c2noc3ccccc23)cc1,x,n,x,x,x,x,x,x,x,x,x
CCOC(=O)C1=C[C@@H](CC)N(S(=O)(=O)c2ccc(C)cc2)[C@H]1c1cccc(Cl)c1,x,n,x,x,x,u,x,x,x,x,x
O=C(c1cc(-c2ccc(Br)cc2)n[nH]1)N1CCN(S(=O)(=O)c2ccc(Br)cc2)CC1,n,u,x,x,x,n,x,x,x,x,x
S=C(NCCCc1ccccc1)Nc1ccccc1,n,n,n,n,x,n,x,x,x,x,x
Cc1cc(C)c(-n2[nH]nnc2=S)c(C)c1,x,n,x,n,14µM,n,n[10.4 µM],n,n,n,n
COc1ccc2c(CSc3nnc(-c4cccnc4)n3-c3ccccc3F)cc(=O)oc2c1,n,n,n,n,n,n,x,x,x,x,x
COc1cccc(C(=O)Nc2ccc(NC(C)=O)cc2)c1,n,n,u,n,n,n,x,x,x,x,x
CC(=O)/C(=N\Nc1ccccc1)Sc1nncn1C,n,n,u,n,3.5µM,n,n[10.4 µM],n,n,n,n
Cc1cc(C)nc(N2N=C(C(F)(F)F)CC2=O)n1,x,n,x,n,11µM,n,n,n,n,n,n
COc1ccc(/C=C/c2cc(OC)c(OC)cc2CC[N+](C)(C)C)cc1,x,x,x,x,n,n,x,x,x,x,x
CCOC(=O)C1=CCN(S(=O)(=O)c2cccc(Cl)c2)C1c1ccc(Cl)c(Cl)c1 (centres undefined),x,n,x,x,x,x,x,x,x,x,x
O=C(O)CNC(=O)CC1S/C(=N/N=C2/NC(=O)CS2)NC1=O (centres undefined),n,n,n,n,18µM,n,u,n,n,n,n
Cc1cc(C)c(O)c(N)c1,x,x,x,x,20µM,x,n[10.4 µM],n,u,u,n
O=C(Cn1c(SCCOc2ccccc2)nc2ccccc21)N1CCOCC1,n,n,n,x,x,n,x,x,x,x,x
CC(C)(C)S(=O)(=O)N1C[C@H]2CC(=O)C(CCO)=C2[C@@H]1CCO,x,n,x,x,x,x,x,x,x,x,x
COc1cccc(/C=N/n2c(-c3cc(C)[nH]n3)n[nH]c2=S)c1O,u,n,n,n,5.6µM,n,u,n,n,u,n
O=C(NC1CC(=O)N(c2cccc(F)c2)C1)C1CC1 (centres undefined),n,n,x,x,x,n,x,x,x,x,x
O=C(NC1CCN(Cc2ccccc2)CC1)C1CCN(S(=O)(=O)c2ccccc2)CC1,n,n,n,u,n,n,x,x,x,x,x
Cc1ccc([N+](=O)[O-])cc1NC(=S)NC(=O)c1c(Cl)cnn1C,x,n,x,n,7.9µM,n,n,n,n,n,n
O=C1CCCC2=C1[C@H]1O[C@](CCCCN3C(=O)c4ccccc4C3=O)(Cc3c1ccc1ccccc31)O2,x,x,n,x,x,x,x,x,x,x,x
COc1cc(/C=C(\C#N)C(N)=O)ccc1OS(=O)(=O)c1ccc(C)cc1,n,n,n,n,n,n,x,x,x,x,x
COc1ccc(C)cc1-n1[nH]nnc1=S,n,n,n,n,14µM,n,n,n,n,n,n
SMILES,LASV entry inh,HCMV antiviral,MARV entry inh,HCV inh,Giardia FBPA inh-1,FMDV antiviral,Giardia growth,Mammalian tox,Giardia FBPA inh-2,Rabbit FBPA inh,GAPDH counter
Cc1ccc(NC(=O)CCCc2ccccc2)nc1,u,n,u,n,n,n,x,x,x,x,x
Cc1nc(NC(=O)CN2CC(C)OC(C)C2)sc1C(=O)N(C)C (centres undefined),n,n,n,n,11µM,n,n,n,n,n,n
CCc1[nH]nc2c1C(c1cccnc1)C(C#N)=C(N)O2 (centres undefined),n,n,n,n,n,n,x,x,x,x,x
CCCCOC(=O)/C=C\C(=O)OCCCC,x,n,x,n,n,n,x,x,x,x,x
CCn1c(C)c(C2N3CC4(C)CN2CC(C)(C3)C4=O)c2ccccc21 (centres undefined),u,n,n,x,x,n,x,x,x,x,x
NC(=O)NC(=O)CC1S/C(=N/N=C2\CSC(=O)N2)NC1=O (centres undefined),n,n,n,n,13µM,n,n,n,n,n,n
Cc1nnc(SCC2=C(C(=O)O)N3C(=O)C(NC(=O)Cn4nc(C(F)F)cc4C)C3SC2)s1 (centres undefined),x,n,x,n,14µM,n,n[10.4 µM],n,n,n,n
Cc1ccc(NC(=O)CN2CCC(NC(=O)c3ccccc3F)CC2)cc1C,x,n,x,n,18µM,n,u,n,n,n,n
O=C(Nc1ccc(F)cc1)Oc1ccc[nH]c1=O,x,u,x,n,u,n,n,n,0.46µM,u,n
O=C(C1=NN[C@@H]2C(=O)N(c3cccc(F)c3)C(=O)[C@H]12)c1cnccn1,n,n,n,n,16µM,n,u,n,n,n,n
C[C@@H](CCc1ccc(O)cc1)NCCc1ccc(O)c(O)c1,x,x,u,x,n,n,x,x,x,x,x
COc1ccc(NC(=S)NC(NC(=O)CF)C(Cl)(Cl)Cl)cc1[N+](=O)[O-] (centres undefined),x,n,x,n,n,n,x,x,x,x,x
CCc1cccc(C)c1NC(=O)C(NS(=O)(=O)c1ccc2c(c1)CCC(=O)N2)c1ccccc1 (centres undefined),n,n,n,x,x,n,x,x,x,x,x
Cc1nnc(SCC2=C(C(=O)O)N3C(=O)C(NC(=O)c4cc(F)c(F)cc4Cl)C3SC2)s1 (centres undefined),x,n,x,n,20µM,n,u,n,n,n,n
Cc1cccc(C(=O)NC(NCc2ccco2)C(Cl)(Cl)Cl)c1 (centres undefined),n,n,n,n,n,n,x,x,x,x,x
CC(/C=N/n1c(-c2cc(C)[nH]n2)n[nH]c1=S)=C\c1ccco1,n,n,u,n,2.5µM,n,n,n,u,n,n
Cc1cc(N/N=C(/CCC(=O)O)C(=O)O)nc2ccccc12,n,n,n,n,16µM,n,n[10.4 µM],n,n,n,u
